From PubChem BioAssay
The list is not random: actives were taken first. Their share in the collection is about 10%.
HEK293 tox – cytotoxic compounds in HEK 293 cells; AID 1345083; Potency, µM (titrated, usually from 115 µM), without a hit: top-dose activity change, negative = cytotoxicity, most hits filed as inhibitors; HEK 293 viability, ATP luminescence (CellTiter-Glo), 48-72 h; 94,000 tested, 6.6% active; note: nearly all actives have a fitted effect of over 60% in size
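250 HEK 293 cells/well; compound by pintool; incubated 48 or 72 hr at 37 degree Celsius; CellTiter-Glo added, 10 min RT, luminescence imaged.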
FLuc inh – inhibitors of firefly (Photinus pyralis) luciferase; purified P. pyralis luciferase, luminescence, biochemical; P08659; Potency, µM (titrated, usually from 115 µM), hits mostly inhibitors; 76,000 tested, 2.5% active; AID 1347043; note: nearly all actives have a fitted effect of over 65% in size
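Purified 10nM P. pyralis luciferase with 10uM D-luciferin and 10uM ATP in 50mM Tris acetate pH 7.5, 10mM Mg acetate, 0.01% Tween-20, 0.05% BSA. qHTS titration; luminescence read by CCD imager.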
NIH3T3 tox – kills NIH 3T3 cells; NIH 3T3 viability, CellTiter-Glo ATP luminescence, 48-72 h; Potency, µM (highest dose often 96.7 µM), without a hit: at the highest dose activity change, negative = cytotoxicity, most hits filed as inhibitors; 94,000 tested, 4.3% active; note: nearly all actives have a fitted effect of over 55% in size
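Viability of NIH 3T3 cells after 48 or 72 hr compound treatment at 37 °C was assessed by CellTiter-Glo, with luminescence imaged following a 10 min room-temperature step.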
hNpr1 antagonist – blocks ANP-stimulated signaling of human Npr1 receptor. P16066. HEK293 hNpr1 GloSensor cGMP, ANP-stimulated luminescence. Potency, µM (titrated, usually from 46.3 µM), without a hit: at the highest dose activity change, negative = inhibition, hits mostly inhibitors. 76,000 tested, 1.6% active; calls by dose curve; note: nearly all actives have a fitted effect of over 60% in size
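HEK293 cells stably expressing human Npr1 and cGMP GloSensor pGS-40F, loaded 2 h with 2% GloSensor reagent, given compound 30 min at room temperature. Luminescence read before and 20 min after 0.1 nM hNppA.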
GPT2 inhibitor – GPT2 alanine aminotransferase inhibition; Potency, µM (top dose mostly 57.7 µM), for inactives: at the highest dose activity change, negative = inhibition, usual class: inhibitors; Recombinant GPT2, coupled pyruvate oxidase/HRP Amplex Red fluorescence; Q8TD30; AID 1671188; 100,000 tested, 0.25% active; note: nearly all actives have a fitted effect of over 60% in size
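Fluorescence of coupled pyruvate oxidase/HRP/Amplex Red system (50uM Amplex, 30 min, dark) reports pyruvate formed by GPT2. Enzyme reaction: 10ng/uL GPT2, 2mM L-alanine, 250uM a-KG, 30 min room temperature, pH 7.5; 50uM AOA control.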
Starred values were filed as active, the others as inactive; [ ] = remark or other dose. Unless noted, calls come from the whole dose curve; as a rule, active = well fitted curve in the direction sought with a large enough effect; inconclusive = small, poorly fitted or top-dose-only effect, or another doubt; inactive = no such curve, though single readings can be large; an effect the other way counts as inactive or inconclusive. % is set by controls: 0 for no effect and ±100 for the full control effect; potency is the fitted concentration of half-maximal effect.

Results for N#Cc1cccc(CN2CCOC[C@H]2c2ncc(-c3ccc(F)cc3)[nH]2)c1 ?
HEK293 tox: 63µM*; FLuc inh: inactive; NIH3T3 tox: inconclusive; hNpr1 antagonist: 0%[70.6 µM]; GPT2 inhibitor: inactive

Results for CC1OC(OC2C(CO)OC(OCC3OC(OC(=O)C45CCC(C)(C)CC4C4=CCC6C7(C)CCC(OC8OC(CO)C(O)C(OC9OC(CO)C(O)C(O)C9O)C8O)C(C)(C)C7CCC6(C)C4(C)CC5)C(O)C(O)C3O)C(O)C2O)C(O)C(O)C1OC1OC(CO)C(O)C(O)C1O (stereo not drawn) ?
GPT2 inhibitor: inactive[11.5 µM]

What do the screens show for `Cc1nc2ccc(C(=O)N3CCCC(C)(Cc4ccc5c(c4)OCO5)C3)cc2o1` (stereo not drawn)?
HEK293 tox: inconclusive; FLuc inh: inconclusive; NIH3T3 tox: inconclusive; hNpr1 antagonist: 0%; GPT2 inhibitor: 2%

What do the screens show for `CC(=O)N1CCC(N2C[C@H](O)C[C@H]2c2nc(-c3ccc(C(F)(F)F)cc3)no2)CC1`?
HEK293 tox: 71µM*; FLuc inh: inconclusive; NIH3T3 tox: inconclusive; hNpr1 antagonist: -10%[70.6 µM]; GPT2 inhibitor: inactive

Results for COCCNC(=O)c1cc(-c2ccc(F)cc2)c2nncn2n1 ?
HEK293 tox: -3%[172 µM]; NIH3T3 tox: -15%[138 µM]; GPT2 inhibitor: 1%[88.5 µM]

Results for Cc1ccc(-n2c(C3CCN(C(=O)CCc4ccccc4)CC3)n[nH]c2=O)cc1 ?
HEK293 tox: -3%; FLuc inh: inactive; NIH3T3 tox: inconclusive; hNpr1 antagonist: -1%; GPT2 inhibitor: inactive

How did COc1ccc(NC(=O)Nc2cccc(-c3ccc(N4CCC(C)CC4)nn3)c2)cc1OC do in these assays?
HEK293 tox: inconclusive; FLuc inh: 0.1µM*; NIH3T3 tox: inconclusive; hNpr1 antagonist: 3.2µM*; GPT2 inhibitor: inactive

Results for COc1ccc(CC(=O)NC2CCN(c3nccc(Nc4ccccc4F)n3)CC2)cc1 ?
HEK293 tox: inconclusive; NIH3T3 tox: 45µM*; GPT2 inhibitor: inactive

How did Cc1cc(-c2cnc3[nH]cc(CC(N)=O)c3c2)ccn1 do in these assays?
HEK293 tox: -27%[230 µM]; FLuc inh: inactive; NIH3T3 tox: inconclusive; hNpr1 antagonist: 0%[70.6 µM]; GPT2 inhibitor: 1%[88.5 µM]

Results for CCc1cccc(NC(=O)CN2C(=O)NC(c3ccc(C)cc3)C3=C2COC3=O)c1 (stereo not drawn) ?
HEK293 tox: 28µM*; FLuc inh: inactive; NIH3T3 tox: inconclusive; hNpr1 antagonist: -16%; GPT2 inhibitor: inactive

What do the screens show for `O=C(Nc1cccc2ccccc12)O[C@@H]1CO[C@H]2[C@@H]1OC[C@@H]2NS(=O)(=O)c1ccc2ccccc2c1`?
HEK293 tox: inconclusive; FLuc inh: inactive; NIH3T3 tox: 79µM*; hNpr1 antagonist: 0%; GPT2 inhibitor: 0%

How did Cc1ccc(-c2noc([C@@H]3C[C@@H](O)CN3Cc3ccc(S(C)(=O)=O)cc3)n2)cc1F do in these assays?
HEK293 tox: inconclusive; FLuc inh: 71µM*; NIH3T3 tox: inconclusive; hNpr1 antagonist: 2%[70.6 µM]; GPT2 inhibitor: 1%[88.5 µM]

What do the screens show for `O[C@H]1CC[C@@H](Cc2cc(-c3ccc(F)cc3)on2)O[C@@H]1CNCc1cccnc1`?
HEK293 tox: -13%[172 µM]; FLuc inh: inactive; NIH3T3 tox: -6%[138 µM]; hNpr1 antagonist: -12%[70.6 µM]; GPT2 inhibitor: -2%[88.5 µM]

How did Cn1cccc1C(=O)NC1CCCN(c2cc(-c3ccc(Cl)cc3)[nH]n2)C1 (stereo not drawn) do in these assays?
HEK293 tox: 40µM*; FLuc inh: inconclusive; NIH3T3 tox: 40µM*; hNpr1 antagonist: -30%; GPT2 inhibitor: -20%

How did CCOC(=O)[C@@H]1[C@@H](OC)C(=O)N(Cc2ccccc2)C12CCN(C(=O)C1CCC1)CC2 do in these assays?
HEK293 tox: -2%; NIH3T3 tox: inconclusive

How did Cc1cccc(-c2noc([C@@H]3C[C@@H](O)CN3Cc3ccccn3)n2)c1 do in these assays?
HEK293 tox: inconclusive; FLuc inh: 50µM*; NIH3T3 tox: -27%[138 µM]; hNpr1 antagonist: -25%[70.6 µM]; GPT2 inhibitor: inactive

How did O=C(NCc1ccccn1)c1ccc2nnc(-c3cccc(C(F)(F)F)c3)n2c1 do in these assays?
HEK293 tox: inconclusive; NIH3T3 tox: inconclusive; GPT2 inhibitor: inactive
